From PubChem BioAssay AID651662 (NMMLSC, 2012)
Active and inactive are the calls of the source.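 How the source made its calls: active means fitted concentration giving half the fluorescence drop below 100 µM; inactive means the rest.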

Assay: compound effects, K562 without functional ABCB6 – cell-based, flow cytometry, PowderSet01 powders, counter-screen for ABCB6 inhibitor project, dose response (AID 651662)
Settings: K562 empty-vector cells, 1 h; series mostly up to 100 µM

SMILES	outcome
CC(=O)Nc1ccc(NC(=O)c2nc(S(=O)(=O)Cc3ccccc3)ncc2Cl)cc1	inactive
CC(=O)Nc1ccc(NC(=O)c2nc(S(=O)(=O)Cc3cccc(C)c3)ncc2Cl)cc1	inactive
CCOc1ccccc1NC(=O)c1nc(S(=O)(=O)Cc2cccc(C)c2)ncc1Cl	inactive
CCc1ccc(NC(=O)c2nc(S(=O)(=O)Cc3ccccc3)ncc2Cl)cc1	inactive
